Experiment [1] can be described thus: anti-His antibody binders, primary screen, artefact control for SMM control protein annotation, biochemical, small-molecule microarray, 635 nm fluorescence (AID 1128).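 Further: score merges feature fluorescence with signal-to-noise for each printed compound spot.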 Particulars: anti-His Alexa647 antibody binding, higher = more signal.
Experiment [2] concerns Human papillomavirus type 1a E7 protein (residues 1-88). Description: HPV1a E7 small-molecule binders, primary screen, biochemical, small-molecule microarray, residues 1-88, 635 nm (AID 1129). Particulars: small-molecule microarray binding, fluorescence 635 nm; higher = more signal.
Experiment [3] addresses Focal adhesion kinase 1 (Homo sapiens) (UniProt Q05397). The experiment is described as follows: small-molecule microarray binders of FAK, primary screen, biochemical, 635/667 nm fluorescence, BSA, DTT (AID 1130).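 Further: composite of spot emission at 667 nm and signal to noise over triplicate slides.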 Particulars: PTK2 binding, 635 nm fluorescence, higher = more signal.
The subject of experiment [4] is Fibrinogen (Alexa647-labelled). The experiment is described as follows: fibrinogen binders on compound microarrays, profiling panel, artefact control for SMM control-protein annotation, biochemical, small-molecule microarray, 635/667 nm fluorescence (AID 1131).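 Further: z-score merges 667 nm fluorescence with per-spot signal-to-noise over triplicate slides.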 Conditions: fibrinogen-A647 binding fluorescence, higher = more signal.
In experiment [5] the target is Follistatin (Homo sapiens) (UniProt P19883). Description: follistatin binders on small-molecule microarrays, primary screen, biochemical, small-molecule microarray, 635/667 nm fluorescence (AID 1132). Particulars: FST binding, 635 nm fluorescence, higher = more signal.
Follistatin (Homo sapiens), sequence (P19883 whole entry, looked up): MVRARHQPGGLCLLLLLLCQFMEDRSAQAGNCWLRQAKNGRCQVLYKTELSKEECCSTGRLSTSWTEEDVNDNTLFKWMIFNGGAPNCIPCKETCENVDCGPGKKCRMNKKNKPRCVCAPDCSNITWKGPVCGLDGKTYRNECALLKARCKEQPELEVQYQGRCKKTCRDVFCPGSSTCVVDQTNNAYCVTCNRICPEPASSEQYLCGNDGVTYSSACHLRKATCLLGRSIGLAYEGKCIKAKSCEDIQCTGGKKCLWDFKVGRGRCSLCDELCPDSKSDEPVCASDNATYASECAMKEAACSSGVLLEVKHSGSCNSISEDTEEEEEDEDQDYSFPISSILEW
Experiment [6] has as its target Fibroblast growth factor 2 (Homo sapiens) (UniProt P09038). Description: FGF2 binders on small-molecule microarrays, primary screen, biochemical, small-molecule microarray, 635/667 nm fluorescence (AID 1133). Particulars: small-molecule microarray binding, FGF2, fluorescence 635/667; higher = more signal.
Experiment [7] in a line: mitochondrial membrane potential change in A549 cells, profiling panel, cell-based, JC-1 fluorescence, basal, 24 h, 100 nL (AID 1138).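 Further: A549 lung adenocarcinoma cells under basal conditions with no added stimulus; test concentration not given here.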 Particulars: higher = more signal.
In another experiment the test system is Lefty1. Description: Lefty1 binders on small-molecule microarrays, primary screen, biochemical, small-molecule microarray, 635/667 nm fluorescence (AID 1139). Particulars: small-molecule microarray binding, fluorescence 635/667; higher = more signal.
Experiment [8] deals with wheat germ agglutinin (Triticum aestivum), Alexa647-labelled. The experiment is described as follows: wheat germ agglutinin binders on compound microarrays, profiling panel, artefact control for SMM control-protein annotation, biochemical, small-molecule microarray, 635/667 nm fluorescence (AID 1140).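 Further: score merges 667 nm feature emission with signal to noise over triplicate slides.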 Particulars: WGA-A647 binding, 635 nm fluorescence, higher = more signal.

Experiment [9] concerns the target Luciferin 4-monooxygenase (Photinus pyralis) (UniProt P08659). The experiment is described as follows: firefly luciferase enzyme inhibitors, primary screen, biochemical, luminescence, purified enzyme, 2006 set (AID 1141).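 Further: cell-free assay with purified firefly luciferase at 100 ng per well in PBS; test concentration not given here.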 Conditions: SteadyGlo luminescence, 30 min, higher = more signal, called active from +8 up or from −8 down.
Experiment [10] has as its system Wnt5a (protein binding on small-molecule microarray). The experiment is described as follows: Wnt5a binders on small-molecule microarray, primary screen, biophysical, 635/667 nm fluorescence (AID 1142).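 Further: fluorescence read at 667 nm with signal to noise per printed feature.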 Particulars: 635 nm fluorescence, higher = more signal.
Experiment [11] in a line: cell viability in Huh7 cells, primary screen, cytotoxicity control for HCV replication inhibitor project, CellTiter-Glo luminescence, basal, 48 h (AID 1143).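 Further: Huh7 hepatoma cells carrying a hepatitis C replication reporter with no stimulus; test concentration not given here.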 Particulars: Huh7 HCV replicon, higher = more signal, called active from +8 up or from −8 down. In general terms: In ATP-based viability assays light output follows the ATP content of the culture.
The nature of experiment [12]: P. aeruginosa biofilm formation inhibitors, primary screen, PAO1 strain, BacTiter-Glo luminescence, LB-PBS (AID 1144). Particulars: 12 h, higher = more signal.
The nature of experiment [13]: CREB reporter modulators without forskolin, primary screen, cell-based, PC12, CRE-LacZ reporter, unstimulated (AID 1145). Conditions: no forskolin, luminescence, 4.5 h, higher = more signal, called active from +8 up or from −8 down.
The nature of experiment [14]: CREB reporter modulators under forskolin, primary screen, cell-based, PC12, CRE-LacZ reporter, forskolin-stimulated (AID 1146).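 Further: PC12 cells with 6xCRE LacZ reporter stimulated by forskolin 10 µM; beta-galactosidase reporter signal reflecting CREB driven transcription.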 Particulars: luminescence, 4.5 h, higher = more signal, called active from +8 up or from −8 down.
Experiment [15] deals with Streptavidin (Streptomyces avidinii) (UniProt P22629). The experiment is described as follows: streptavidin binders on small-molecule microarray, primary screen, artefact control for SMM compound annotation, biophysical, 635/667 nm fluorescence (AID 1147).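 Further: signal reflects streptavidin binding to arrayed compounds as a control protein.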 Particulars: streptavidin binding, higher = more signal.
Streptavidin (Streptomyces avidinii), sequence (P22629 whole entry, looked up): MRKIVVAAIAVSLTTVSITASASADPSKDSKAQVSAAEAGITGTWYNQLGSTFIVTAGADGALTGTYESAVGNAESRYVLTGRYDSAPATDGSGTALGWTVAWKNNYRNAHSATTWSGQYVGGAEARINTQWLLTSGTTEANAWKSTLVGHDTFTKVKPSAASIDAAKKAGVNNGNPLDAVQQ
A short description of experiment [16]: small-molecule binders of probe aInhba, primary screen, biochemical, small-molecule microarray, 635/667 nm fluorescence (AID 1148).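 Further: score merges 667nm spot fluorescence with signal-to-noise for antibody binding to printed compounds.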 Particulars: higher = more signal.
For experiment [17], the target named is Torsin-1A (Homo sapiens) (UniProt O14656). The experiment is described as follows: torsin A binders from cell lysate, primary screen, small-molecule microarray, wild-type, 635/667 nm (AID 1149). Conditions: COS7 hTOR1A-WT lysate, 635 nm fluorescence, higher = more signal.
Torsin-1A (Homo sapiens), sequence (O14656 whole entry, looked up): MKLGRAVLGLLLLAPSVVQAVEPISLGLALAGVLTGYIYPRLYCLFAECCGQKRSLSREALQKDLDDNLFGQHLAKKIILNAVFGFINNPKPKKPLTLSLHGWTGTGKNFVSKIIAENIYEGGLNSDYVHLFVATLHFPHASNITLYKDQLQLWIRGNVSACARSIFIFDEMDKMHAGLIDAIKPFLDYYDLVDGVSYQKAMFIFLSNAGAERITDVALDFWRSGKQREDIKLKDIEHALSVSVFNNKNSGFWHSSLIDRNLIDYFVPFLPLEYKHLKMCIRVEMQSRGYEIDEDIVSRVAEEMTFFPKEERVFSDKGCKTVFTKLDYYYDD
Experiment [18] shares this target. The experiment is described as follows: small-molecule binders of mutant TOR1A in lysate, primary screen, cell lysate, small-molecule microarray, COS7 lysate, 635/667 nm fluorescence (AID 1150).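 Further: score pools 667 nm emission and signal to noise measuring lysate protein binding.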 Particulars: COS7 hTOR1A mutant lysate, 635 nm fluorescence, higher = more signal.
Experiment [19] concerns Sonic hedgehog protein (Shh). Description: small-molecule binders of Shh protein, primary screen, biochemical, small-molecule microarray, 635/667 nm fluorescence (AID 1151).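 Further: Shh protein binding to compounds spotted on small-molecule microarray slides; score combines spot fluorescence intensity with signal-to-noise across triplicate slides.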 Conditions: small-molecule microarray binding, 635 nm fluorescence; higher = more signal.

SMILES strings stand for the structures. Calls of active or inactive are those of the source. Unless noted, how the calls were made is not given here.

Luciferin 4-monooxygenase (Photinus pyralis), sequence (P08659 whole entry, looked up): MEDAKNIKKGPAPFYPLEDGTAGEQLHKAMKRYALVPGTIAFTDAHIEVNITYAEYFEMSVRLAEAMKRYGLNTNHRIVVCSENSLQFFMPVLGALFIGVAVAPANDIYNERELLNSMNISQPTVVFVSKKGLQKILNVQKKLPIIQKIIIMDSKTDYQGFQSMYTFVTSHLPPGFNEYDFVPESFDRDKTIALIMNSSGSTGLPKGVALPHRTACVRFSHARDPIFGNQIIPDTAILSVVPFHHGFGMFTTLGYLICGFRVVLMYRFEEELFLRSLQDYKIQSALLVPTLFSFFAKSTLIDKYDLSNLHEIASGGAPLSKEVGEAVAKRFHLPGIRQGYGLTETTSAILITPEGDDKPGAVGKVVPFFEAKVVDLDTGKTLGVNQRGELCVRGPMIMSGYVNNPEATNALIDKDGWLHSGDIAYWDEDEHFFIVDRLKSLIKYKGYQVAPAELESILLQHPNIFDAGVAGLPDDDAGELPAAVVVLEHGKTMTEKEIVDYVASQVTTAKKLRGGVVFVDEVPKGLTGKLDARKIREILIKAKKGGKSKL
Focal adhesion kinase 1 (Homo sapiens), sequence (Q05397 whole entry, looked up): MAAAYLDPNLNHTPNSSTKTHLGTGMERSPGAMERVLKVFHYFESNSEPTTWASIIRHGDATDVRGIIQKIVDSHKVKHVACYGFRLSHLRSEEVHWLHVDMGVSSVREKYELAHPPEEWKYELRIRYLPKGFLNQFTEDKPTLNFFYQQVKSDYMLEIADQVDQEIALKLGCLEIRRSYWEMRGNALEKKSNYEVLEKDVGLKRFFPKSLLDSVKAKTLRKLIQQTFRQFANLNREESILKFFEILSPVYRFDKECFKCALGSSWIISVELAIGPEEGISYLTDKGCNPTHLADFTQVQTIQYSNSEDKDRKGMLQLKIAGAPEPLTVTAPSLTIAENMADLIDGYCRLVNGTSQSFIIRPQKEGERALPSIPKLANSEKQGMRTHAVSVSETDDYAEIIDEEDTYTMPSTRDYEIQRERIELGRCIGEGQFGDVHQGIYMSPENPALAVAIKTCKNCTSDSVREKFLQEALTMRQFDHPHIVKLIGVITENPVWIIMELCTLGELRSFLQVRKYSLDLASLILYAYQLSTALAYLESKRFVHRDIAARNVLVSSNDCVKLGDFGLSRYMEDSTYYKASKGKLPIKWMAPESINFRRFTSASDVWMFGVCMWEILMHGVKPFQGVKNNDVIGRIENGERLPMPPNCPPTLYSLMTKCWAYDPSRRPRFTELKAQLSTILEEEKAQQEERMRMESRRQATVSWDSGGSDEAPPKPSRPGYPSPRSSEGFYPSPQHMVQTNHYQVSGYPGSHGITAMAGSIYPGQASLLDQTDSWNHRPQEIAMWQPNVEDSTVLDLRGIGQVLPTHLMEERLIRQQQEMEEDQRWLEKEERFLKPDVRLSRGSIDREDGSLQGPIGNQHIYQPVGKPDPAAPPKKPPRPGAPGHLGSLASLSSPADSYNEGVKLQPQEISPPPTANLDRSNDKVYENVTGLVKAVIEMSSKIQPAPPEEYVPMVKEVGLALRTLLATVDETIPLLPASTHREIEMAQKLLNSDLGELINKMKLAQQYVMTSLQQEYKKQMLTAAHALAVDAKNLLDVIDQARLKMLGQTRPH
Fibroblast growth factor 2 (Homo sapiens), sequence (P09038 whole entry, looked up): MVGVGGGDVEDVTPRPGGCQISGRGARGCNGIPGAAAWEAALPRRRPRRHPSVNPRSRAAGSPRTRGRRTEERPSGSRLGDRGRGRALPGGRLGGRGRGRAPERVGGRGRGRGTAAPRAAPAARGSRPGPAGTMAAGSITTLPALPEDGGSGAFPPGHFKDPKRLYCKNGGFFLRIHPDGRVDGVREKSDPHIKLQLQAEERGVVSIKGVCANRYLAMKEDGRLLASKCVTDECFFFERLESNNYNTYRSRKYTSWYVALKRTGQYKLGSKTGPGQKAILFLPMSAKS

Take `O=C1OCCC=C[C@H]2OC34C=CCN(c5ccc(Cl)cc5)C(=O)[C@H]3N(CCCO)C(=O)[C@@H]4C12` (stereo not given in full): the composite z-score in experiment [1] was -0.598; in experiment [2] it was -1.88; in experiment [3], -0.22; in experiment [4], -0.867; in experiment [5], -0.0633; in experiment [6], -0.584. In addition, the composite z-score is 0.196 in the experiment with Lefty1; -0.0198 in [8]; -0.047 in [10]; -0.414 in experiment [15]; -0.227 in experiment [16]; -0.531 in the experiment with Torsin-1A (Homo sapiens) [17]. Further, the composite z-score in the experiment with Torsin-1A (Homo sapiens) [18] was -1.56; in experiment [19] it was 0.0088. Besides, the z-score in experiment [7] is 0.0491; in experiment [9], -0.352 (inactive); in [11], -2.24 (inactive); in experiment [12], -0.925 (inactive); in experiment [13], -0.35 (inactive); in [14], -0.336 (inactive).

Turning to `Cc1ccc(S[C@]2(C(=O)O)CC(=O)N(Cc3ccccc3C(F)(F)F)[C@@H]2c2ccc(CO)cc2I)cc1`, the composite z-score in experiment [1] was 0.275; in [2], 0.0179; in experiment [3] it was -0.0066; in experiment [4], 0.0184; in experiment [5] it was 0.0699; in experiment [6], 0.511. The composite z-score with Lefty1 is -0.781; in experiment [8], 0.75; in [10], 0.192; in experiment [15], -0.584; in experiment [16], -0.193; with Torsin-1A (Homo sapiens) [17] it was -0.46. For the same compound, the values for the composite z-score (with Torsin-1A (Homo sapiens) [18]; in experiment [19]) were 1.98 and 0.0365, respectively. Also, the z-score in [7] was 0.348; in [9], -0.499 (inactive); in [11] it was -1.03 (inactive); in [12], 0.586 (inactive); in [13] it was -0.619 (inactive); in experiment [14] it was 1.81 (inactive).

As for `Cc1c(NC(=O)/C(C#N)=C/c2cccc([N+](=O)[O-])c2)c(=O)n(-c2ccccc2)n1C`, the composite z-score in [1] is 0.551; in experiment [2], 1.02; in experiment [3], -0.148; in experiment [4], 0.985; in experiment [5], 0.7; in experiment [6], 0.793. The composite z-score was 0.931 with Lefty1; 0.441 in [8]; 0.233 in experiment [10]; 0.891 in experiment [15]; -0.0774 in experiment [16]; 0.659 with Torsin-1A (Homo sapiens) [17]. Besides, the values for the composite z-score (with Torsin-1A (Homo sapiens) [18]; in [19]) were 1.12 and 0.478, respectively. Moreover, the z-score in [7] is 0.365; in experiment [9], -1.09 (inactive); in experiment [11] it was -3.67 (inactive); in [12] it was -1.97 (inactive); in [13] it was -0.554 (inactive); in experiment [14], -1.47 (inactive).

Turning to `CCCC=C(CCC)[C@@H](NS(=O)(=O)c1ccc(Cl)cc1)c1ccc(C(=O)OC)cc1`, the composite z-score in experiment [1] is 0.817; in experiment [2] it was 0.843; in experiment [3] it was 0.0301; in [4] it was 0.539; in [5], -0.843; in experiment [6] it was -0.174. In addition, the composite z-score in the experiment with Lefty1 was 0.181; in experiment [8], 0.309; in experiment [10] it was -0.16; in [15], 0.997; in experiment [16], -0.0011; with Torsin-1A (Homo sapiens) [17], 0.771. In addition, the composite z-score with Torsin-1A (Homo sapiens) [18] is 1.38; in experiment [19], -0.562. Besides, the z-score in [7] was 0.418; in experiment [9] it was 2.84 (inactive); in [11], -0.296 (inactive); in experiment [12], -0.382 (inactive); in experiment [13], -0.179 (inactive); in experiment [14], -0.146 (inactive).

In the case of `COc1ccc(C(=O)Nc2cccc(CN3C(=O)[C@]4(O[C@H](CCn5cc(CCO)nn5)[C@@H]([Si](C)(C)c5ccc(OC)cc5)[C@@H]4C)c4ccccc43)c2)cc1`, the composite z-score in experiment [1] was -0.0471; in experiment [2], 1.09; in experiment [3], 0.258; in experiment [4], 0.757; in [5], 1.29; in [6], 0.188. Further, the composite z-score in the experiment with Lefty1 was 0.834; in experiment [8], 0.351; in [10], 0.224; in [15], 0.38; in experiment [16], -0.0963; in the experiment with Torsin-1A (Homo sapiens) [17] it was 0.188. Moreover, the composite z-score with Torsin-1A (Homo sapiens) [18] came out at 0.359; in experiment [19] it was 1.21. For the same compound, the z-score in [7] was -1.11; in [9], -0.1 (inactive); in experiment [11] it was -7.97 (inactive); in experiment [12] it was -0.0511 (inactive); in experiment [13] it was 0.963 (inactive); in experiment [14] it was -1.52 (inactive).

(Values after PubChem BioAssay.)
